The target in test [1] is Cytochrome P450 2C19 (Homo sapiens) (UniProt P33261). The test can be described thus: qHTS Assay for Inhibitors and Substrates of Cytochrome P450 2C19 (AID 899). Note: nearly all actives have a fitted effect of over 60% in size. Note: potency is the fitted concentration of half-maximal effect. In a few lines: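 5nM enzyme + 10uM Luciferin-H EGE (=KM), 50mM KPO4; cpd pin-transferred, 10 min 37C; NADPH regen, 60 min 37C; stopped w/ luciferin detection reagent, 20 min; luminescence. Normalized to 57uM ketoconazole (AC100).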
On the technique in general: qHTS replaces the single test concentration by a dilution series.

Test [2] concerns the target Cytochrome P450 2C9 (Homo sapiens) (UniProt P11712). Put plainly: qHTS Assay for Inhibitors and Substrates of Cytochrome P450 2C9 (AID 883). Note: nearly all actives have a fitted effect of over 60% in size. Note: potency is the fitted concentration of half-maximal effect. A digest of the protocol:
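Inhibition of CYP2C9 is scored as loss of luminescence, with 57uM sulphaphenazole defining 100% inhibition. Substrate Luciferin-H is used at 100uM, equal to its KM; enzyme at 10nM in 25mM KPO4, 60 min at 37C with NADPH regeneration.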

The nature of test [3]: S16 Schwann cell PMP22 intronic element firefly luciferase assay (AID 624032). Note: nearly all actives have a fitted effect of over 30% in size. A digest of the protocol:
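Luciferase reporter of PMP22 intronic-element expression in stably transfected S16 rat Schwann cells, read by ONE-Glo luminescence after 24 h compound exposure at 37 C. Activity scaled between DMSO (0%) and positive-control PTC124; concentration-effect curves quality-classified.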

Test [4] can be described thus: S16 Schwann cell PMP22 intronic element beta-lactamase assay (AID 624044; calls by dose curve; note: nearly all actives have a fitted effect of over 15% in size). In a few lines:
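Rat S16 Schwann cells with beta-Lac driven by a PMP22 intronic element, compound-treated 24 h at 37 °C. LiveBLAzer FRET B/G read: 460 nm normalized to potassium clavulanate vs DMSO; 535 nm FRET as viability; concentration-effect curves classified.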

The test system of test [5] is 7G8. Put plainly: qHTS profiling for inhibitors of Plasmodium falciparum proliferation (AID 504749). Note: nearly all actives have a fitted effect of over 60% in size. Note: potency is the fitted concentration of half-maximal effect. The following applies: P. falciparum in erythrocytes, SYBR Green DNA, 72 h; series mostly up to 12.8 µM. In a few lines: (§1)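 Infected RBCs, 0.3% parasitemia/2.5% Hct final; cpd 72 h, 37 C, 5% CO2; lysis buffer with saponin/triton/SYBR Green I, o/n RT dark; FI 485/535; norm. to artemisinin (0.29 uM) and DMSO.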

Test [6] deals with CP215. The description is as above. The following applies: P. falciparum in erythrocytes, SYBR Green DNA, 72 h; series mostly up to 12.8 µM. A digest of the protocol:
as §1

Test [7] concerns CP237. Described as above. The following applies: P. falciparum in erythrocytes, SYBR Green DNA, 72 h; series mostly up to 12.8 µM. In a few lines: as §1
Test [8] deals with CP266. Described as above. The following applies: P. falciparum in erythrocytes, SYBR Green DNA, 72 h; series mostly up to 12.8 µM. In a few lines:
as §1

In test [9] the test system is CP269. The test is described as above. The settings on record: P. falciparum in erythrocytes, SYBR Green DNA, 72 h; series mostly up to 12.8 µM. A digest of the protocol: as §1
The test system of test [10] is CP315. The test is described as above. The following applies: P. falciparum in erythrocytes, SYBR Green DNA, 72 h; series mostly up to 12.8 µM. A digest of the protocol: as §1
Test [11] deals with CP335. The description is as above. The following applies: P. falciparum in erythrocytes, SYBR Green DNA, 72 h; series mostly up to 12.8 µM. A digest of the protocol:
as §1

Test [12] concerns DIV17. Described as above. The settings on record: P. falciparum in erythrocytes, SYBR Green DNA, 72 h; series mostly up to 12.8 µM. In a few lines:
as §1

The subject of test [13] is GB4. The test is described as above. The following applies: P. falciparum in erythrocytes, SYBR Green DNA, 72 h; series mostly up to 12.8 µM. In a few lines:
as §1

The subject of test [14] is P94_40. The description is as above. The settings on record: P. falciparum in erythrocytes, SYBR Green DNA, 72 h; series mostly up to 12.8 µM. In a few lines:
as §1

In test [15] the test system is PC26. Described as above. The following applies: P. falciparum in erythrocytes, SYBR Green DNA, 72 h; series mostly up to 12.8 µM. A digest of the protocol: as §1
The test system of test [16] is W2. Described as above. The settings on record: P. falciparum in erythrocytes, SYBR Green DNA, 72 h; series mostly up to 12.8 µM. In a few lines:
as §1

Test [17] addresses Cytochrome P450 3A4 (Homo sapiens) (UniProt P08684). The test can be described thus: qHTS Assay for Inhibitors and Substrates of Cytochrome P450 3A4 (AID 884). Note: nearly all actives have a fitted effect of over 50% in size. Note: potency is the fitted concentration of half-maximal effect. A digest of the protocol: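 20 nM human CYP3A4 with 25 uM Luciferin-PPXE (at KM) in 200 mM KPO4, preincubated 10 min with compound; NADPH regeneration started a 60 min RT reaction. Luciferin detected by luminescence, normalized to 57 uM ketoconazole as full inhibition.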

Test [18] has the same target. The test can be described thus: qHTS Assay for Activators of Cytochrome P450 3A4 (AID 885). Note: nearly all actives have a fitted effect of over 65% in size. Note: potency is the fitted concentration of half-maximal effect. A digest of the protocol:
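Human CYP3A4 (20 nM) with Luciferin-PPXE at 25 uM (its KM) in 200 mM KPO4; 10 min compound preincubation, then NADPH regeneration and 60 min reaction at RT. Luciferin read by luminescence; normalized to 57 uM ketoconazole full inhibition.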

Test [19] is described as follows: Confirmation and Secondary Assay for Modulators of Hemoglobin Beta Chain Splicing at IVS2 654 locus (AID 910).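 Note: HeLa cells stably carrying EGFP split by mutant beta-globin IVS2-654 intron; per-well total GFP intensity by laser scanning cytometry after 2-day treatment.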 In a few lines:
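Readout: per-well total peak green fluorescence (488 nm ex, 500–520 nm em) from objects 5–250 µm, reflecting correct splicing of an EGFP-654 reporter. Compounds were applied for 2 days at 37 °C to overnight-plated HeLa EGFP-654 cells; controls were DMSO and 500 nM IVS2-654 PNA.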

The subject of test [20] is CP297. Put plainly: qHTS profiling for inhibitors of Plasmodium falciparum proliferation (AID 504749). Note: nearly all actives have a fitted effect of over 60% in size. Note: potency is the fitted concentration of half-maximal effect. The following applies: P. falciparum in erythrocytes, SYBR Green DNA, 72 h; series mostly up to 12.8 µM. In a few lines: as §1

Records with an inconclusive call do not appear. Activity calls are given as the source filed them. Unless noted, calls come from the whole dose curve; as a rule, active = well fitted curve in the direction sought with a large enough effect; inconclusive = small, poorly fitted or top-dose-only effect, or another doubt; inactive = no such curve, though single readings can be large; an effect the other way counts as inactive or inconclusive.

Sequence of Cytochrome P450 2C19 (Homo sapiens) (P33261 whole entry, looked up): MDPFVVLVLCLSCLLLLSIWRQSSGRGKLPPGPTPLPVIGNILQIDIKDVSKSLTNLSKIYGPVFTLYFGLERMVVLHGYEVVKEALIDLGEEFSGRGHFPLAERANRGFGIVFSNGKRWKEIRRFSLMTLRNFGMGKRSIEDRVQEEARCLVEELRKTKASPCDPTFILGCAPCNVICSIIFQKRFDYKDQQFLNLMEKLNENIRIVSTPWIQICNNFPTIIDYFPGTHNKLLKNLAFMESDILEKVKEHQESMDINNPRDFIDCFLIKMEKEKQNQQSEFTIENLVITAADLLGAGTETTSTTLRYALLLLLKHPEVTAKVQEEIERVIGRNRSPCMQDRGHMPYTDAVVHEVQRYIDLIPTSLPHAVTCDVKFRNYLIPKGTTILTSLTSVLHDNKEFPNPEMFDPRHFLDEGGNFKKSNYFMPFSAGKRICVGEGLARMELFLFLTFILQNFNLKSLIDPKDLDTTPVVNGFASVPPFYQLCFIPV
Sequence of Cytochrome P450 3A4 (Homo sapiens) (P08684 whole entry, looked up): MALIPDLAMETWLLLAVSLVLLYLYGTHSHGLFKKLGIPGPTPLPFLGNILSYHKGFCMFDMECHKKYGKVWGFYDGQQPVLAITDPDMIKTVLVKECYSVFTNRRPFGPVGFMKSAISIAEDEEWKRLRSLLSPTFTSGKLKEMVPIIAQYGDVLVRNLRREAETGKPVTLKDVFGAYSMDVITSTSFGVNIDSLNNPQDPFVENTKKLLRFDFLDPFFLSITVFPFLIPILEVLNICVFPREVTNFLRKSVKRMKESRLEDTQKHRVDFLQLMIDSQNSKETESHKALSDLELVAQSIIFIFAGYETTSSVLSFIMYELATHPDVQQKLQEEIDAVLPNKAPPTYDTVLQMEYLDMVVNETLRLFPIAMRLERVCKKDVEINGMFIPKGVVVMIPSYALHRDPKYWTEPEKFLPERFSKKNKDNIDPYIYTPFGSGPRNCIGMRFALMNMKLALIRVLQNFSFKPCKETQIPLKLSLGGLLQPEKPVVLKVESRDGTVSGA
Sequence of Cytochrome P450 2C9 (Homo sapiens) (P11712 whole entry, looked up): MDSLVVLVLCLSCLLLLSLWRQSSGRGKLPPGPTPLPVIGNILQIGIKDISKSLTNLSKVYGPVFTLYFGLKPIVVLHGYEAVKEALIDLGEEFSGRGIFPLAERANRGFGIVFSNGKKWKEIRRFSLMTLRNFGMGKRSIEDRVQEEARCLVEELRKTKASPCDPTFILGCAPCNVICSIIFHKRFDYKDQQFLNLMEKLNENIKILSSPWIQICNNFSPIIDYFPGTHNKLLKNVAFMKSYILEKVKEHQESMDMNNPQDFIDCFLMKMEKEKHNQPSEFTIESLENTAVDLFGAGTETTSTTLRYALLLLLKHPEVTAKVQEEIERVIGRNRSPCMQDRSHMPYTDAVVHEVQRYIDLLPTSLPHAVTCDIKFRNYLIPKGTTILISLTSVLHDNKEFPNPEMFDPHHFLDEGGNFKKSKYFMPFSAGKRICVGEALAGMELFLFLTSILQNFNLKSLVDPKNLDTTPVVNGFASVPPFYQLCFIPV

For the compound `C[N+]1(C)C[C@@H](O)C[C@@H]1C(=O)[O-]`, in test [1], the Potency entry is “inactive”.

With `C[C@@]12CC[C@@H]3c4ccc(O)cc4CC[C@H]3[C@H]1C[C@@H](O)[C@H]2O`, the Potency entry in [2] is “inactive”.

For `CCOC(=O)[C@H](CCc1ccccc1)N[C@@H](C)C(=O)N1[C@H](C(=O)O)C[C@H]2CCC[C@@H]21`, in test [1], the result was inactive. Also, the Potency entry in test [3], in test [4], in test [5], in [6], in test [7] and in test [8] was “inactive” each time. The Potency result in [9], in test [10], in test [11], in test [12], in test [13] and in [14] was “inactive” each time. In addition, the Potency entry in test [15] and in [16] was “inactive” in each case.

For the compound `Cc1noc(C)c1-c1nc(Nc2ccncc2)c2ccccc2n1`, the Potency in test [17] is 316 nM (active). In addition, the Potency entry in test [18] and in test [19] was “inactive” in each case.

Consider `CN(C)CCn1nnnc1SCC1=C(C(=O)O)N2C(=O)[C@@H](NC(=O)Cc3csc(N)n3)[C@@H]2SC1`, for which the Potency result in [3], in test [6], in test [7], in test [8], in test [20] and in test [10] was “inactive” in each case. For the same compound, the Potency was 3.55 µM (active) in test [5] and 6.42 µM (active) in [16].

For `CC(=O)N[C@H](CS)C(=O)O`, the Potency entry in test [2], in test [1] and in [19] was “inactive” in each case.

For the compound `Cn1c(-c2ccc3c(c2)OCO3)cc(=O)c2ccccc21`, in [18], the Potency result is “inactive”.

For `COc1cc2c(cc1OC)-c1cc3ccc(OC)c(OC)c3c[n+]1CC2`, the Potency result in test [18] and in [19] was “inactive” in each case.

As to `CC(=O)C[C@H](c1ccc([N+](=O)[O-])cc1)c1c(O)c2ccccc2oc1=O`, the Potency in test [2] was 631 nM (active). In addition, the Potency entry in test [3], in test [5], in test [6], in test [7], in [8] and in [9] was “inactive” in each case. Also, the Potency result in [10], in [11], in test [12], in test [13], in [14] and in [15] was “inactive” each time. The Potency entry in test [16] was “inactive”.

`C[C@@H](C(=O)O)c1ccc(C(=O)c2ccccc2)s1`: the Potency result in [18], in test [3], in [5], in test [6], in [7] and in [9] was “inactive” each time. In addition, the Potency entry in [20], in test [10], in test [11], in test [12], in test [13] and in test [14] was “inactive” each time. Moreover, the Potency result in [15] and in [16] was “inactive” throughout. For the same compound, the Potency in [1] is 3.98 µM (active).

As to `COc1c(O[C@H]2O[C@@H](CO)[C@@H](O)[C@@H](O)[C@@H]2O)cc2c(c1OC)-c1ccc(SC)c(=O)cc1[C@H](NC(C)=O)CC2`, the Potency entry in test [3], in [4], in test [5], in test [6], in test [7] and in test [8] was “inactive” throughout. In addition, the Potency entry in test [9], in [20], in test [10], in test [11], in test [12] and in test [13] was “inactive” each time. The Potency result in test [14], in test [15] and in test [16] was “inactive” in each case.

Consider `CC(=O)OCC(=O)[C@@]1(O)[C@H](C)C[C@@H]2[C@H]3CCC4=CC(=O)C=C[C@]4(C)[C@]3(F)[C@@H](O)C[C@@]21C`, for which the Potency entry in [5], in test [6], in test [7], in test [8], in test [9] and in test [20] was “inactive” each time. Moreover, the Potency entry in test [10], in test [11], in test [12], in test [13], in test [14] and in [15] was “inactive” each time. In test [16], the Potency result was “inactive”.

With `CC(=O)CC(=O)[C@@]1(O)CC[C@@H]2[C@@H]3C=C(C)C4=CC(=O)CC[C@@H]4[C@H]3CC[C@]21C`, in test [17], the Potency result is “inactive”. Moreover, the Potency is 2.51 µM (active) in test [18] and 5.01 µM (active) in [1].

In the case of `C[C@H](C(=O)O)c1cccc(Oc2ccccc2)c1`, the Potency entry in test [3], in [4], in test [6], in [7], in [8] and in test [9] was “inactive” each time. Besides, the Potency result in [20], in test [10], in [11], in test [12], in test [13] and in [14] was “inactive” throughout. Besides, the Potency result in test [15] and in [16] was “inactive” in each case.

In the case of `CC1(C)O[C@H]2C[C@@H]3[C@H]4CCC5=CC(=O)CC[C@@]5(C)[C@]4(F)[C@@H](O)C[C@@]3(C)[C@@]2(C(=O)CCl)O1`, the Potency entry in [3], in [4] and in test [8] was “inactive” throughout. In addition, the Potency was 1.58 µM (active) in test [5]; 6.42 µM (active) in test [12]; 5.73 µM (active) in test [13]; 3.16 µM (active) in test [14]; 6.42 µM (active) in [15]; 4.55 µM (active) in test [16].

As to `CC(C)(C)CC(C)(C)c1ccc(OCOCCOCCO)c(Cc2cc(C(C)(C)CC(C)(C)C)cc(Cc3cc(C(C)(C)CC(C)(C)C)ccc3OCOCCOCCO)c2OCOCCOCCO)c1`, in test [18], the Potency entry is “inactive”.

Regarding `C[C@@H]1Cc2ccccc2N1NC(=O)c1ccc(Cl)c(S(N)=O)c1` (some centres undefined), the Potency result in test [4], in test [6], in [7], in test [8], in test [9] and in test [20] was “inactive” each time. Besides, the Potency result in test [10], in test [11], in [12], in test [13], in [14] and in test [15] was “inactive” each time. In [16], the Potency entry is “inactive”.

In the case of `C=CC1=C(C(=O)O)N2C(=O)[C@@H](NC(=O)/C(=N\OCC(=O)O)c3csc(N)n3)[C@@H]2SC1`, the Potency result in test [4], in test [5], in test [6], in [7], in [8] and in test [9] was “inactive” each time. Also, the Potency entry in test [20], in test [10], in test [11], in [12], in [13] and in test [14] was “inactive” throughout. Further, the Potency result in [15] and in test [16] was “inactive” each time.

Consider `C[C@H]1CC[C@]2(OC1)O[C@@H]1C[C@@H]3[C@@H]4CC[C@H]5C[C@@H](O)CC[C@]5(C)[C@@H]4CC(=O)[C@@]3(C)[C@H]1[C@@H]2C`, for which the Potency result in test [3], in [5], in [6], in test [7], in test [8] and in test [9] was “inactive” in each case. Besides, the Potency result in [20], in test [10], in [11], in test [12], in test [13] and in [14] was “inactive” throughout. Also, the Potency result in [15] and in test [16] was “inactive” each time.

The values are drawn from PubChem BioAssay (NCATS).
